Compound activity (PubChem)
Shown are actives, neighbours in structure and some others; about 0.94% of the full set was active somewhere.
PriA SSB inh – inhibitors of Klebsiella pneumoniae PriA binding to SSB C-terminal tail, primary screen, biochemical, AlphaScreen; PriA–SSB C-terminal tail interaction (Klebsiella pneumoniae); AlphaScreen SSBct-PriA binding, biotinylated peptide; inhibition, % at 33 µM; actives 0.6% (n = 430,000); in the data active = inhibition mostly above about 37%, no sharp cut-off; inactive = mostly below about 20%;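 note: plate controls were negative control peptide for no effect and reference peptide for full effect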
MazEF act – activators of E. coli MazEF toxin-antitoxin RNase, primary screen, biochemical, fluorescence, uHTS. FAM/BHQ RNA-DNA oligo cleavage fluorescence, 5 h. actives 0.32% (n = 350,000). activation, % at 20 µM; in the data active = activation above about 50%
Target sequence (P0AE70 whole entry, looked up): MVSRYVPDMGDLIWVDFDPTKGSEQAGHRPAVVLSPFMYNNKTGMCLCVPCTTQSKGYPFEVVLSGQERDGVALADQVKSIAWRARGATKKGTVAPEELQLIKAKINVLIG
BH1578 lux ind – inducers of Vibrio cholerae quorum light production without autoinducers, primary screen, BH1578 luxS cqsA deficient, single point. V. cholerae BH1578 lux reporter, luminescence, 6 h. activation, % at 18.7 µM. actives 0.16% (n = 350,000). AID 588436, 2011; in the data active = activation mostly above about 9.7%, no sharp cut-off
Mtb hypoxia rep – PubChem AID 1159583. M. tuberculosis hypoxia-regulated fluorescent reporter, fluorescence. fluorescence inhibition, % (test concentration not listed). actives 0.1% (n = 300,000); in the data active = fluorescence inhibition mostly above about 23%, no sharp cut-off; inactive = mostly below about 17%
* marks the source's active call; other numbers are inactive results; i = inactive; / = no result shown; + = active, no number.

SMILES	PriA SSB inh	MazEF act	BH1578 lux ind	Mtb hypoxia rep
Nc1c(C(=O)NCc2ccccc2)nnn1Cc1ccccc1	98*	-1	0	7
CCOC(=O)c1cnc(SCC(=O)N2CCN(c3ccccc3)CC2)nc1N	-10	7	i	/
Cc1cc2cccnc2c2ncccc12	163*	/	/	/
CCOc1ccc(C2C(=C(O)c3ccc(S(=O)(=O)N4CCCCC4)cc3)C(=O)C(=O)N2CCCOC)cc1OC (stereo not drawn)	4	/	/	/
C=CCc1ccc(OCc2nc3ccccc3n2CC)c(OC)c1	-16	/	/	/
N#Cc1nc(-c2ccco2)oc1N1CCc2ccccc2C1	43*	0	0	7
COc1cc(/C=N/n2nnnc2N)ccc1OC(C)=O	/	7	240*	/
Cc1cc(C(=O)NCCn2nc(-c3ccco3)n(C3CC3)c2=O)c(C)o1	2	/	/	/
CCOc1ccc(Cn2c3ccc(OC)cc3c3nc4ccccc4nc32)cc1	-20	65*	1	4
CCn1c(O)c(N=NC(=O)c2ccc(CSc3nncn3C)cc2)c2ccccc21	-8	-2	0	42*
Cc1ccc(S(=O)(=O)NC(=O)Nc2ccc(N(C)C)cc2)cc1	83*	9	0	12
Cc1cccc2c3nc4ccccc4nc3n(C)c12	-37	165*	i	20
CN(C)c1ccc(CCCNC(=O)C(=O)Nc2ccc(F)cc2)cc1	-7	/	/	/
CCN(CC)c1ccc2nc3ccc(N)cc3[n+](-c3ccccc3)c2c1	54*	-68	i	/
Cc1ccc(S(=O)(=O)N(C)c2ccc(C(=O)NCc3cccnc3)cc2)cc1	39*	1	-5	0
C#CCOCCOCCOCCNc1nc(N2CCN(C(=O)[C@H](Cc3cc4ccccc4[nH]3)n3cc([C@@H](N)Cc4ccc(O)cc4)nn3)CC2)nc(N2CCN(C(=O)[C@H](Cc3cc4ccccc4[nH]3)n3cc([C@@H](N)CC(C)C)nn3)CC2)n1	22	-83	/	/
O=C(CCl)c1ccc(O)c2ncccc12	121*	/	/	/
CCCCS(=O)(=O)NCC(Cc1cccc(F)c1)N1CCNC1=O (stereo not drawn)	-1	/	/	/
CCCN1CCCc2cc(CCNC(=O)CCc3ccccc3)ccc21	62	/	/	/
O=C(NCc1ccc(C(O)c2cccs2)s1)c1ccc(Cl)s1 (stereo not drawn)	-29	/	/	/
CN(C(=O)C12CC3CC(CC(C3)C1)C2)C1(C)CCS(=O)(=O)C1 (stereo not drawn)	-6	-1	0	13
NC(=O)c1c(NC(=O)C2COc3ccccc3O2)sc2c1CCN(Cc1ccccc1)C2 (stereo not drawn)	-2	258*	0	-6
Cc1ccccc1NC(=O)c1ccc(Nc2c([N+](=O)[O-])cc([N+](=O)[O-])c3ccccc23)cc1	48*	8	-1	-3
CC1C/C(=C/c2cccn2C)C(=O)/C(=C/c2cccn2C)C1 (stereo not drawn)	10	+	0	9
CCS(=O)(=O)NC1CC(=O)N(c2ccc(C)cc2)C1 (stereo not drawn)	2	/	/	/
SMILES	PriA SSB inh	MazEF act	BH1578 lux ind	Mtb hypoxia rep
CC(=O)C(Sc1nn(C)c(=S)s1)C(=O)Nc1ccccc1 (stereo not drawn)	-6	4	25*	13
Cc1ccccc1-n1ncc2c([N+](=O)[O-])cc([N+](=O)[O-])cc21	64*	-1	i	/
Cc1ccc(/C=C/C(=O)NCc2ccc(S(N)(=O)=O)cc2)o1	-8	24	0	3
CC(C)N1CCc2c(sc(NC(=O)Cc3ccccc3)c2C(N)=O)C1	-1	5	-1	6
O=C(Nc1cccc(Cl)c1)NC1CC2CCC1C2 (stereo not drawn)	-19	6	i	32*
NC(=O)C1CCN(C2CNC2)CC1	1	/	/	/
COC(=O)CC(C(=O)OC)N1CCN(c2ccc(F)cc2)CC1 (stereo not drawn)	-3	/	/	/
Cc1ccccc1-c1nc(C#N)c(N2CCCCC2)o1	59*	13	0	12
CCc1nnc(NC(=O)c2cc(Cl)ccn2)s1	81*	21	-9	3
CCS(=O)(=O)c1cccc(C(=O)Nc2nc3ccc(OC)cc3s2)c1	-9	/	/	/
COc1ccc(Nc2nc(NC(C)(C)C)nc(N3CCOCC3)n2)c(OC)c1	16	-12	0	-17
Cc1ccccc1Cn1cc(SCC(=O)NCc2ccc(F)cc2)c2ccccc21	-4	/	/	/
CCCN1CCCc2cc(CCNC(=O)c3cccc(C)c3)ccc21	59*	/	/	/
CCOC(=O)CSc1nnc(CSc2nc(C)cc(C)n2)n1Cc1ccco1	-7	74*	5	4
CCCn1c(SCC(=O)C(C#N)=C(C)N)n[nH]c1=O	0	/	/	/
COCc1nnc(NS(=O)(=O)c2ccc([N+](=O)[O-])cc2)s1	-7	23	0	65*
CCC(=O)Nc1nnc(S(=O)(=O)N2CCCC2)s1	1	5	/	11
Oc1ccc(CNc2ncccn2)c2cccnc12	76*	/	/	/
O=c1[nH]c(-c2ccccn2)nc(C(F)(F)F)c1Br	83*	1	0	5
COc1ccc(-c2csc(-c3nnn(-c4ccc(C)c(C)c4)c3C)n2)cc1OC	-4	/	/	/
O=C(c1cnn2c1OCCC2)N1CCc2ccccc2C1	-10	/	/	/
Cc1nn(-c2ccc(F)cc2)c(Cl)c1C=NNC(=O)c1cccs1	6	/	/	3
Clc1ccc([C@H](c2ccccc2)N2CCN(c3ncnc4[nH]ncc34)CC2)cc1	-5	/	/	/
CC(C)CN(C1CCS(=O)(=O)C1)S(=O)(=O)c1ccc(Cl)c([N+](=O)[O-])c1 (stereo not drawn)	41*	/	/	/
COc1ccc(CC(=O)Nc2nnc(-c3cc(C)nn3C)o2)cc1	5	/	/	/
SMILES	PriA SSB inh	MazEF act	BH1578 lux ind	Mtb hypoxia rep
CC(=O)Nc1cccc(C(=O)Nc2nc(-c3ccccn3)cs2)c1	67*	/	/	/
CCCCNC(=O)/C(C#N)=c1\s/c(=C\c2ccccc2OC(F)F)c(=O)n1CCCOC	/	85*	0	/
CCN(CC)c1ccc2nc3ccccc3[n+](CC)c2c1	42*	6	1	/
CCCN1CCCc2cc(CCNC(=O)c3cccc(F)c3)ccc21	41*	/	/	/
CN=c1scc(-c2ccc(OC)cc2)n1N=C(C)c1cccnc1	44*	/	/	2
Cc1ccc(S(=O)(=O)N2C(=O)CCC2C(=O)Nc2ccc3c(c2)OCCO3)cc1 (stereo not drawn)	96*	1	0	6
Nn1c(-c2ccccn2)n[nH]c1=S	83*	/	/	/
COc1cccc(-c2nnc3sc(-c4ccccn4)nn23)c1	-20	1	i	/
COc1ccc(Nc2nc3ccc(C)cc3cc2C#N)c(OC)c1	-6	139*	0	15
O=C(Nc1nc(-c2ccc(Cl)s2)cs1)c1ccc2c(c1)OCCO2	2	/	/	/
Cc1ccc([N+](=O)[O-])cc1N/C=C1\CCCCC1=O	/	98*	0	14
O=C(NCCNc1ccc(Nc2ccccn2)nn1)[C@@H]1CCCO1	52*	/	/	/
CCOC(=O)Cn1c(=NC(=O)c2sc3ccccc3c2Cl)sc2cc(F)cc(F)c21	-5	/	/	/
CCCN1CCCc2cc(CCNC(=O)CC(C)(C)C)ccc21	58*	/	/	/
O=C1C(Nc2ccccc2)=C(N2CCCCC2)C(=O)c2ccccc21	-16	-21	0	-6
